# Source: PubChem (National Center for Advancing Translational Sciences (NCATS))
# TGFb SMAD3 inh – blocks TGF-b signaling | Potency, µM (titrated, usually from 46.1 µM), for inactives: top-dose activity, negative = inhibition, usual class: inhibitors | 410,000 tested, 1.2% active | HepG2 CAGA-GFP TGF-b/SMAD3 reporter, GFP fluorescence, 18 h; TGF-beta stimulated, 500 pg/mL final; also: potency is read from the fitted curve at half-maximal effect; % is scaled to controls: 0 for no effect and ±100 for the full control effect; nearly all actives have a fitted effect of over 65% in size
#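 Read-out: total well GFP (ex488/em500-530) summed from mean per-cell fluorescence. Cells: HEPG2 CAGA-GFP, 1% FBS DMEM, 18 h at 37 degrees C with 500 pg/mL final TGF-beta. Unstimulated wells served as the full-inhibition control; stimulated DMSO wells = 0%.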
# DT40 TDP1 no CPT – qHTS for Inhibitors of human tyrosyl-DNA phosphodiesterase 1 (TDP1): qHTS in cells in absence of CPT | DT40 Tdp1-/- hTDP1 cells, no CPT, ATP luminescence, 48 h | Potency, µM (titrated, usually from 46.2 µM), for inactives: at the highest dose activity change, negative = growth inhibition, actives largely listed as inhibitors | 420,000 tested, 15% active | AID 686978, 2013; also: potency is read from the fitted curve at half-maximal effect; % is scaled to controls: 0 for no effect and ±100 for the full control effect; nearly all actives have a fitted effect of over 55% in size
#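 Cells were dispensed at 400 per well, compounds added by pin tool, plates incubated ≥48 hr at 37 °C, then CellTiter-Glo added for 30 min at room temperature before luminescence reading. Line: DT40 Tdp1-/- complemented with hTDP1; camptothecin omitted.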
# TDP1 cell CPT – DT40-hTDP1 cell growth loss with CPT. chicken DT40 Tdp1-/-;hTDP1 cells + 20 nM CPT, ATP luminescence, 48 h. 420,000 tested, 12% active. AID 686979. Potency, µM (series often up to 46.2 µM), inactives show top-dose activity change, negative = growth inhibition, hits mostly inhibitors; also: potency is read from the fitted curve at half-maximal effect; % is scaled to controls: 0 for no effect and ±100 for the full control effect; nearly all actives have a fitted effect of over 55% in size
#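 Chicken DT40 Tdp1-/- cells stably complemented with human TDP1 were seeded at 400 cells/well in medium containing 20 nM camptothecin, exposed to pin-transferred compounds, and grown at 37 °C for at least 48 hr. Viability was read as ATP luminescence.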
# TDP1 inh – blocks human tyrosyl-DNA phosphodiesterase 1; 350,000 tested, 0.28% active; recombinant TDP1, AlphaScreen DNA substrate cleavage; AID 485290; Potency, µM (doses to about 130 µM), inactives show top-dose activity change, negative = inhibition, most hits filed as inhibitors; also: potency is read from the fitted curve at half-maximal effect; % is scaled to controls: 0 for no effect and ±100 for the full control effect; nearly all actives have a fitted effect of over 40% in size
# Target sequence (Q9NUW8 whole entry, looked up): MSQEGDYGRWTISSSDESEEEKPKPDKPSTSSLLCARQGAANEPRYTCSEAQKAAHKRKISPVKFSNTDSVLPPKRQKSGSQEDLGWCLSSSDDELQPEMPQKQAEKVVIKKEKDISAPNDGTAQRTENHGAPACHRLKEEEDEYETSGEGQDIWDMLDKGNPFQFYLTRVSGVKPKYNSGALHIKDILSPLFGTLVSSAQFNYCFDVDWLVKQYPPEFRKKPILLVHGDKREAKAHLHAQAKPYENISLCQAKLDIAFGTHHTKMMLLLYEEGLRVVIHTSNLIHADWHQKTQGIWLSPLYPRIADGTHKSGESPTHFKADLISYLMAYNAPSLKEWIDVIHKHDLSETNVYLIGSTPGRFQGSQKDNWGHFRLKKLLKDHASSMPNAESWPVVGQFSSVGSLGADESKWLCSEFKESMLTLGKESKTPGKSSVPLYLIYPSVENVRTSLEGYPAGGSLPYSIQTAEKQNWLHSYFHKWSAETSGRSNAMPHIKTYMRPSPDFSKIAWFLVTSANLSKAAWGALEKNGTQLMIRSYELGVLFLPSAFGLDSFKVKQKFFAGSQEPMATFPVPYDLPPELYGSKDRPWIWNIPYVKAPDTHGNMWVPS
#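 E. coli-derived human Tdp1, 1 nM final. Cpd preinc 15 min RT; substrate 15 nM final, 5 min RT; AS bead mix 10 ug/ml final, 10 min RT. Signal loss = tyrosine-FITC cleavage. No-enzyme wells = max signal.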
# HepG2 tox – counter-screen for TGF-b inhibitors: cytotoxicity in HepG2 cells; HepG2 CAGA-GFP viability, ATP luminescence, 18 h; Potency, µM (highest dose often 46.1 µM), for inactives: top-dose activity change, negative = cytotoxicity, hits mostly cytotoxic; 410,000 tested, 0.76% active; also: potency is read from the fitted curve at half-maximal effect
#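 HepG2 CAGA-GFP cells (1000/well, DMEM with 1% FBS) received compound, then TGF-beta at 500 pg/mL final, and were incubated 18 hours at 37 degrees C. Viability was read by CellTiter-Glo luminescence. Media-only wells were set as complete cell-killing and DMSO as no toxicity.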
# IL-1B inflam inh – inflammasome signaling inhibition, IL-1 beta readout | THP-1 LPS/ATP IL-1B secretion, AlphaLISA, 16 h; active compounds read low | activity change, % at 57.5 µM | 360,000 tested, 4.7% active | AID 743279; in the data active = activity change below about -50%; inconclusive = mostly about -30% to -49%; also: % is scaled to controls: 0 for no effect and ±100 for the full control effect
#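 THP-1 cells pretreated 1 hr with compounds (up to 57.5 uM final), then stimulated with LPS (250 ng/mL final) plus ATP (1.25 mM final); secreted IL-1B measured by AlphaLISA after 16 hr, decreased signal indicating inhibition.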
# Active calls of the source: *; i = inactive; ? = inconclusive; nt = no result given; [ ] = another dose, or the depositor's remark. The list is not random: actives were taken first. Their share in the collection is about 19%. Unless noted, calls follow the shape of the dose curve; as a rule, active = well fitted curve in the direction sought with a large enough effect; inconclusive = small, poorly fitted or top-dose-only effect, or another doubt; inactive = no such curve, though single readings can be large; an effect the other way counts as inactive or inconclusive.
SMILES,TGFb SMAD3 inh,DT40 TDP1 no CPT,TDP1 cell CPT,TDP1 inh,HepG2 tox,IL-1B inflam inh
COc1ccc(C2Nc3ccccc3C(=O)N2c2cccc3ccccc23)cc1COc1c(C)cccc1C (stereo not drawn),25%,2.8µM*,3.2µM*,0%,3%,nt
Cc1ccc(S(=O)(=O)N2[C@H](CC(=O)c3ccccc3)OC[C@@H]2C(C)C)cc1,nt,?,?,nt,nt,1
Cc1cc(C)cc(NC(=O)CN2C(=O)CSc3ccc(S(=O)(=O)N(C)C)cc32)c1,?,16µM*,21µM*,5%,-10%,nt
Cc1ccc(C)c(S(=O)(=O)N2CCCCC2CCNC(=O)C(=O)NC2CCCC2)c1 (stereo not drawn),?,16µM*,?,nt,-30%,7
O=C(O)c1ccccc1C(=O)NCCCn1ccnc1,7%,7%,3%,nt,4%,-3
Cc1nc(N2CCCC2)ncc1C(=O)N1CCN(c2ccccc2F)CC1,2%,-6%,-15%,-1%,3%,nt
Cc1cc(C(=O)COC(=O)c2ccc([N+](=O)[O-])o2)c(C)n1CC1CCCO1 (stereo not drawn),?,?,23µM*,5%,17%,-14
CC(C)c1ccc(-c2noc(SCC(=O)N3CCN(c4ccccc4F)CC3)n2)cc1,?,21µM*,23µM*,3%,-13%,nt
O=c1cc(CN2CCN(c3ccccc3F)CC2)c2cc(O)c(-c3ccccc3)cc2o1,14%,6.5µM*,?,4%,-1%,32
COC(=O)CCNC(=O)N1CCN(c2nnc(C)c3c(C)n(-c4ccccc4)nc23)CC1,-1%,-14%,-2%,3%,4%,nt
CCC[C@@H](CN1CCC[C@H]1CN1C(N)=NC[C@@H]1Cc1ccccc1)N1C[C@@H](Cc2ccccc2)N(CCCC2CCCC2)C1=N,-24%,?,?,1%,3%,-83*
COC(=O)c1c(C)sc(-c2c(-c3ccc4c(c3)OCCO4)[nH]c3[nH]c(=O)[nH]c(=O)c23)c1O,158%,-5%,0%,5%,1%,nt
COc1ccc(/C(C)=N\NC(=O)CNC(=O)C(c2ccccc2)c2ccccc2)cc1OC,-5%,-7%,?,0%,-18%,51
Cc1ccc(-c2ccc(/C=N/NC(N)=S)o2)cc1,?,4.1µM*,2.9µM*,nt,-18%,45
COc1ccc(/C=C/C(=O)C(C)(C)C)cc1OC,-7%,?,-5%,-3%,-4%,?
C[C@@H]1CN([C@@H](C)CO)S(=O)(=O)c2ccc(Br)cc2O[C@H]1CN(C)C(=O)C1CCCCC1,-4%,16µM*,26µM*,nt,22%,-30
O=C(COC(=O)c1ccccc1-n1cnnn1)c1ccc(F)cc1,5%,-1%,-4%,2%,-3%,-9
COc1ccc(NC(=O)c2cc(SC)ccc2Cl)cc1,?,?,23µM*,1%,-13%,?
CCN(CC)c1ccc2cc(-c3nc(-c4cc(OC)c(OC)c(OC)c4)no3)c(=O)oc2c1,10%,10µM*,21µM*,3%,-23%,nt
Cc1cc(C)c(S(=O)(=O)/N=C2/C=C(SCC(=O)O)C(=O)c3ccccc32)cc1C,?,1.8µM*,1.8µM*,10%,-105%,?
COc1ccc(Cc2nc3ccc(C(=O)NCCc4ccc(Cl)cc4)cc3o2)cc1,1%,?,-29%,3%,-1%,nt
CC(=O)c1ccc(NC(=O)CC(c2cccs2)N2Cc3ccccc3C2=O)cc1 (stereo not drawn),-3%,?,-24%,3%,-3%,nt
O=C(C[n+]1cc(-c2ccccc2)n2c1CCCCC2)c1ccc(Cl)cc1,5%,16µM*,21µM*,0%,-18%,-76*
CCOc1ccc(NC(=O)/C(C#N)=C\c2ccc(-c3ccc(Cl)cc3)o2)cc1,18%,10µM*,?,0%[12.3 µM],-15%,nt
COC(=O)c1sc(-c2cccs2)cc1NC(=O)/C=C/C(=O)O,-23%,15µM*,?,0%,-19%,-92*
SMILES,TGFb SMAD3 inh,DT40 TDP1 no CPT,TDP1 cell CPT,TDP1 inh,HepG2 tox,IL-1B inflam inh
O=C1[C@H]2C(c3ccccc3)=NN(c3ccccc3)[C@H]2C(=O)N1c1ccccc1,-24%,2%,-15%,-10%,-14%,28
O=C(c1ccc2c(c1)[nH]c(=S)n1c3ccccc3nc21)N1CCN(c2ncccn2)CC1,8%,?,21µM*,5%,-15%,-23
CCn1c(=S)sc2c(=O)n(CC(=O)Nc3cc(OC)ccc3OC)c(C)nc21,13%,18µM*,?,5%,8%,4
CN(C)CC1CCC/C(=C\c2ccc(OC(=O)/C=C/c3ccc(Cl)c(Cl)c3)cc2)C1=O (stereo not drawn),0%,0.92µM*,0.73µM*,nt,-17%,?
O=C1/C(=C\c2cccc([N+](=O)[O-])c2O)SC(=S)N1Cc1ccccc1,10µM*,9.2µM*,18µM*,nt,-42%,36
CCN(CC)CCNCc1cc(Cl)c(OCC(=O)Nc2ccccc2)c(OC)c1,15%,23µM*,?,0%,-21%,-25
C#CCNC(=O)C1=C[C@@H](c2csc3ccccc23)C[C@@H](OCc2ccc(CO)cc2)O1,?,?,16µM*,8%,-55%,0
O=C1CN(C(=O)COc2cccc(F)c2)c2ccccc2N1,nt,nt,nt,1%,nt,nt
CCn1c(N2CCN(S(=O)(=O)c3ccc(F)cc3)CC2)nc2ccccc21,0%,15µM*,?,4%,-14%,-59*
CN(C)c1ccc(/C=N/NC(=O)c2ccc(Cl)cc2)cc1,15%,0%,-3%,-3%,-17%,6
CCCCNC(=O)CN1CCN(c2ncc(NC(=O)c3ccc(Cl)cc3)cc2C(=O)O)CC1,-3%,5%,-1%,-11%,-1%,nt
O=C(Cc1ccc(Cl)cc1Cl)OCC(=O)N1CCCCC1,?,-16%,-3%,2%,-5%,1
CCOCCCNC(=O)c1cc2c(-c3ccc(Cl)cc3)nn(C)c2s1,-14%,?,?,1%,3%,-17
Cc1cccc(NC(=S)NC2CCN(Cc3ccccc3)CC2)c1C,-15%,?,?,-3%,-9%,-8
COC(=O)[C@@]12CCCCN1[C@H](c1ccc(-c3cccc(Cl)c3)c(OC)c1)[C@@H]1C(=O)N(C)C(=O)[C@@H]12,?,21µM*,?,0%,-20%,?
COc1ccccc1N(CC(=O)NCCSCc1cccc(C)c1)S(=O)(=O)c1ccccc1,-19%,?,?,6%,-13%,-14
O=C(O)CCCCCCCCc1cn(Cc2ccc(C(=O)c3ccccc3)cc2)nn1,7.9µM*,4.1µM*,3.7µM*,nt,-24%,74
COc1cc(F)ccc1S(=O)(=O)N1CCN(C23CC4CC(CC(C4)C2)C3)CC1,-12%,-15%,1%,4%,-23%,-24
